Test results taken from PubChem BioAssay AID1063 (University of Pittsburgh Molecular Library Screening Center, 2008).
Hit rate of the full screen: of about 200,000 compounds, about 18,000 (9%) were called active. This is one part of a sample in which actives are shown more often than they occur. No stated cut-off is given here; in the data, active means inhibition above about 50%; inactive means the rest.

assay: Leishmania major promastigote growth inhibition, primary screen (AID 1063); conditions: Leishmania major promastigotes, resazurin fluorescence viability; at 10 µM; stronger effect = higher value;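 further: promastigotes grown with compound for 44 hours at 28 °C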

SMILES	inhibition
CCOC(=O)c1sc(NC(=O)CCN2CCOCC2)c(C(=O)OCC)c1C	7.86% (inactive)
Cc1ccc(S(=O)(=O)Cn2nnnc2CN2CCN(Cc3ccc4c(c3)OCO4)CC2)cc1	93.4% (active)
CCOc1cc(N2CCOCC2)c(OCC)cc1NC(=O)C1=NN(c2cccc(C)c2)C(=O)CC1	13.6% (inactive)
O=C(NCc1ccco1)c1nn2cccnc2c1Cl	-2.79% (inactive)
CCCCOc1ccc(C(=O)NN2CCN(C)CC2)cc1	-6.12% (inactive)
CC(Sc1nc2cc(Cl)ccc2s1)C(=O)Nc1ccc2c(c1)OCO2 (stereo unspecified)	3.45% (inactive)
Cc1ccc(-c2noc(CCC(N)=O)n2)cc1	-4.98% (inactive)
CC(=O)Nc1ccc(C(=O)CSc2nc3ccc(C)cc3[nH]2)cc1	52.9% (active)
O=C(O)c1cccc(NC(=O)c2cc(-c3cccc(Cl)c3)nc3ccccc23)c1	-4.68% (inactive)
Cc1ccccc1OCCOc1ccc([N+](=O)[O-])cc1/C=N/n1cnnc1	37.6% (inactive)
COc1cccc(CC2(CO)CCCN(Cc3nc(-c4cccs4)oc3C)C2)c1 (stereo unspecified)	2.57% (inactive)
CCCOc1cc(C)c(S(=O)(=O)n2nnc3ccccc32)cc1C	-5.25% (inactive)
COc1ccc(-c2cc3nc(C)c(CCC(=O)NC(C)CCc4ccco4)c(C)n3n2)c(OC)c1 (stereo unspecified)	100% (active)
CC(C)(C)n1nnnc1C(c1cccs1)N(Cc1cccnc1)CC1CCCO1 (stereo unspecified)	18.7% (inactive)
O=C(NNc1ncnc2c1cnn2-c1ccccc1)c1ccco1	-5.13% (inactive)
O=C1CN(C(=O)CN2C(=O)NC3(CCCCC3)C2=O)c2ccccc2N1	-5.28% (inactive)
O=C(NCCN1CCN(Cc2ccccc2)CC1)c1cc2c(=O)[nH]c3ccccc3c2s1	101% (active)
S=C(Nc1ccc2c(c1)OCO2)N1CCCC1	-4.06% (inactive)
O=C(Nc1c2c(nc3ccccc13)CCCC2)c1ccccc1Br	6.31% (inactive)
CCCCC1N2CC3([N+](=O)[O-])CN1CC([N+](=O)[O-])(C2)C3(C)C (stereo unspecified)	-3.35% (inactive)
CC(C)n1c(=O)[nH]c2cc(C(=O)Nc3ccccc3)ccc21	-2.18% (inactive)
CN(C)c1nccc(NCc2ccccc2)c1C#N	-3.1% (inactive)
C=CCC(CC=C)(C(N)=O)c1ccccc1	2.87% (inactive)
O=C(Nc1ccc(N2CCN(C(=O)C3CC3)CC2)cc1)c1cccs1	-2.42% (inactive)

SMILES	inhibition
O=C(NCCCN1CCOCC1)c1ccc([N+](=O)[O-])cc1[N+](=O)[O-]	57.7% (active)
Cc1cccc(C)c1OCC(O)CN1CCCCC1 (stereo unspecified)	-0.13% (inactive)
COc1cc(CC(=O)NCc2cccs2)cc(OC)c1OC	-3.33% (inactive)
CC1CCN(S(=O)(=O)c2ccc3ncn(CC(=O)N(C)C4CCCCC4)c(=O)c3c2)CC1	-0.9% (inactive)
COc1ccc(Nc2cc(C)nc(-n3nc(C)cc3C)n2)cc1	28.9% (inactive)
Cc1ccc(NC(=O)Nc2nnc(-c3ccncc3)s2)cc1	12.8% (inactive)
O=[N+]([O-])c1cc(C(F)(F)F)ccc1NN=C1CCCC1	-5.08% (inactive)
Nc1c(NCCc2ccccc2)c2ccccc2oc1=O	-2.7% (inactive)
CC(=O)Nc1nc(N(C)C)nc(N(C)C)n1	2.36% (inactive)
COc1ccc(Nc2ncc(F)c(N3CCOCC3)n2)cc1	19.7% (inactive)
CSCC(=O)N1CCCC(C(=O)c2cc(F)ccc2F)C1 (stereo unspecified)	-4.01% (inactive)
Cn1c(=O)c2c(ncn2CC(=O)N/N=C/c2cn[nH]c2-c2ccc(F)cc2)n(C)c1=O	-7.31% (inactive)
C/[N+]([O-])=C\c1ccc([N+](=O)[O-])o1	98.5% (active)
Nc1nc(SCC(=O)N2CCN(S(=O)(=O)c3ccc(Cl)cc3)CC2)n[nH]1	-1.03% (inactive)
CCCC(=O)Nc1nnc(-c2ccccc2)o1	-6.09% (inactive)
COc1cccc(NC(=S)N(CCc2c(C)[nH]c3ccccc23)Cc2ccco2)c1	19.9% (inactive)
O=C(NCCc1c[nH]c2ccccc12)c1cc2ccccc2oc1=O	1.33% (inactive)
CCCNC(=S)N1CCCC(c2nc3ccccc3[nH]2)C1 (stereo unspecified)	7.49% (inactive)
COc1ccc(CC(NC(C)=O)C(=O)NC2CCN(C(=O)C3CC3)CC2)cc1OC (stereo unspecified)	-1.59% (inactive)
Cc1ccc(C(=O)NNC(=O)c2cccs2)cc1	5.96% (inactive)
O=C(O)c1ccc(/C=N/NC(=S)NCc2ccccc2)cc1	-3.57% (inactive)
N#C/C(C(=S)Nc1ccccc1)=C1/NN=C(N2CCOCC2)N1c1ccccc1	4.1% (inactive)
CCOC(=O)c1sc(NC(=O)CSc2nc(O)c(Cc3ccccc3)c(=O)[nH]2)nc1C	-5.06% (inactive)
Cc1ccc(S(=O)(=O)NCCN2CCOCC2)cc1C	-7.43% (inactive)

SMILES	inhibition
O=C1CSC(c2cccc(F)c2)N1c1ccccc1F (stereo unspecified)	1.64% (inactive)
CN1CCN(CC(=O)Nc2sc3c(c2C#N)CCC(C(C)(C)C)C3)CC1 (stereo unspecified)	100% (active)
O=C(NCC1CCCO1)c1ccc2ccccc2n1 (stereo unspecified)	-4.29% (inactive)
CC(Sc1nnnn1C1CCCCC1)C(=O)O (stereo unspecified)	-5.74% (inactive)
COc1ccccc1Cn1c(C)nnc1-c1cnn(C)c1N	0.00407% (inactive)
CCc1ccccc1N1C(=O)C2C3CC(=O)C(c4ccccc43)C2C1=O (stereo unspecified)	7.01% (inactive)
C=CCn1c(SCC(=O)CC(=O)OCC)nc2cc(C(=O)N3CCC(C(N)=O)CC3)ccc2c1=O	-4.29% (inactive)
Cc1ccc(SCCC(=O)NCc2ccccn2)cc1	3.06% (inactive)
COC(=O)c1sccc1NC(=O)c1cc(OC)c(OC)c(OC)c1	8.27% (inactive)
Cc1ccc(C2CC(c3cccc(Br)c3)n3nc(N)nc3N2)cc1 (stereo unspecified)	89.8% (active)
CCN(CC)C(=O)C(=O)Nc1cccc(Br)c1	-4.3% (inactive)
CCN1CCN(c2ccc(NC(=O)c3cnccn3)cc2)CC1	-5.28% (inactive)
CCN(c1ccccc1)S(=O)(=O)c1ccc(C(=O)Nc2nccs2)cc1	72.2% (active)
CCOCCCNC(=O)C(NC(=O)c1ccccc1O)c1ccccc1 (stereo unspecified)	-1.57% (inactive)
CC1CCCCC1NC(=O)COC(=O)Cc1ccc(Br)cc1 (stereo unspecified)	-8.18% (inactive)
CCCOc1ccc(Cn2ccnc2)cc1[N+](=O)[O-]	85.9% (active)
O=C(/C=C/c1c(F)cccc1Cl)Nc1nn[nH]n1	-6.22% (inactive)
Cc1cccc(C(=O)N2CCC(c3nc4ccccc4s3)CC2)c1	-2.51% (inactive)
Cc1ccc2c(Cl)c(C(=O)NCCCn3ccnc3)sc2c1	99.3% (active)
O=C(COc1ccc([N+](=O)[O-])cc1)Nc1ccc(N2CCCC2)cc1	86.2% (active)
S=C(Nc1ccc(Br)cc1Cl)NC1CCN(Cc2ccccc2)CC1	90.3% (active)
CN(c1ccccc1)S(=O)(=O)c1ccc(Cl)c(C(=O)OCC(=O)N2CCOCC2)c1	1.28% (inactive)
Cc1nnc(SCCCCSc2nnc(C)c(=O)[nH]2)[nH]c1=O	-5.64% (inactive)
CCc1ccc(NC(=O)N2CCN(c3ccccc3)CC2)cc1	25.5% (inactive)

SMILES	inhibition
COc1ccccc1CNC(=O)CN1CCC(n2cnc3cc(F)ccc32)CC1	0.36% (inactive)
O=C(/C=C/c1ccc(N2CCOCC2)cc1)c1ccccc1	13.2% (inactive)
CCN(CC)CCNC(=O)Cn1cnc2sc(C)c(S(=O)(=O)N3CCOCC3)c2c1=O	-1.31% (inactive)
CC(C)N(Cc1nc(-c2ccc3c(c2)OCO3)no1)CC1CCC(=O)N1 (stereo unspecified)	-6.4% (inactive)
OCCC1CN(Cc2cccc(O)c2)CCN1CCc1ccccc1 (stereo unspecified)	-0.63% (inactive)
CCOC(=O)C1=C(C)N=C2c3ccccc3C(=O)C2C1c1ccc(Br)cc1 (stereo unspecified)	99.4% (active)
O=C(NCCOc1ccccc1F)Nc1ccc(Br)cc1	1.12% (inactive)
CN(C)c1ccc(/C=N\S(=O)(=O)c2ccccc2)cc1	51.7% (active)
COc1ccc(OC)c(NC(=S)N2CCc3ccccc3C2)c1	5.86% (inactive)
CC(NC(=O)c1ccc(N2CCNCC2)c([N+](=O)[O-])c1)C12CC3CC(CC(C3)C1)C2 (stereo unspecified)	7.22% (inactive)
c1ccc(-c2ccccc2OCCN2CCCCC2)cc1	8.2% (inactive)
Cc1c(C(=O)O)nnn1-c1nonc1N	-0.68% (inactive)
CCC(=O)/C(=C(/O)c1ccccc1)c1nc2ccccc2[nH]1	-5.9% (inactive)
COc1cccc(NC(=O)CN(C)C(C)C(=O)Nc2ccc(C#N)cc2)c1 (stereo unspecified)	5.24% (inactive)
Cc1cc(C)n(-c2nc(C(F)(F)F)nc3ccccc23)n1	24.4% (inactive)
CCn1c2ccccc2c2cc(NC(=O)COC(=O)c3ccccc3Br)ccc21	-2.86% (inactive)
O=C(CO/N=C/c1ccccc1OC(F)F)NC1CCCC1	9.48% (inactive)
Cc1ccc2[nH]c(=O)c(CN3CCCCC3)c(-c3ccccc3)c2c1	6.53% (inactive)
N#CC1=C(N)Oc2c(sc3ccccc23)C1c1ccco1 (stereo unspecified)	9.33% (inactive)
CC(NC(=S)NC1CCCCC1)C(c1ccccc1)N1CCOCC1 (stereo unspecified)	1.15% (inactive)
C/C=N/NC(=O)CCCC(=O)N/N=C/C	13.8% (inactive)
O=C(N/N=C/c1cc([N+](=O)[O-])ccc1O)/C(=C\c1cccs1)NC(=O)c1ccccc1	85.6% (active)
Cc1ccc(NC(=O)CN2CCCCC2)c2c1CC(C)(C)O2	3.82% (inactive)
O=C(CSc1ccc(-c2ccccc2)nn1)NCC1CCCO1 (stereo unspecified)	-4.19% (inactive)
